# Screen size: about 1,300 compounds; about 420 (32%) were called active. Inconclusive results (about 32%) are left out. Calls follow the shape of the dose curve; as a rule, active = well fitted inhibition curve with a large enough effect; inconclusive = small, poorly fitted or top-dose-only effect; inactive = no such curve, though single readings can be large or run the other way. This is one part of the list.
# Molecular target: C-terminal-binding protein 1 (Homo sapiens) (UniProt Q13363)
# Test: qHTS for Inhibitors of the Phosphatase Activity of Eya2: Carboxyl-terminal binding protein (CtBP) Counterscreen for Cherry-picked Compounds; also: nearly all actives have a fitted effect of over 65% in size
# Details: purified protein-protein binding, AlphaScreen, 3 h; series mostly up to 46.1 µM
# In short: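 Cherry-picked compounds (final 2.5 nM–46 uM) were incubated 2 h at RT with 25 nM CtBP-6xHIS and 25 nM GST-E1A. Alpha beads (20 ug/mL) were then added for 1 h, light-protected; DMSO and E1A peptide inhibitor wells set the normalization.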
# Potency is read from the fitted curve at half-maximal effect.
row,SMILES,Potency
1,CCn1c(C)cc(/C=C2/SC(=O)N(C(C)C(=O)OC)C2=O)c1C (configuration not stated),inactive
2,Cc1cc(NC(=O)CSc2nnc(Nc3ccccc3F)s2)no1,inactive
3,Cc1ccc(C2CC(c3ccc(Br)cc3)=NN2C(=O)CSC2=NN3CCCC(=O)N=C3S2)cc1 (configuration not stated),inactive
4,Cc1ccc(S(=O)(=O)NN2C(=O)/C(=C/c3cccc(F)c3)SC2=S)cc1,inactive
5,Nc1c(N=Nc2ccc([N+](=O)[O-])cc2)c(S(=O)(=O)O)cc2cc(S(=O)(=O)O)c(/C=C/c3ccccc3)c(O)c12,7.57 µM (active)
6,COc1ccccc1N1CCN(/N=C/C=C\c2ccccc2[N+](=O)[O-])CC1,15.1 µM (active)
7,Cc1nn(-c2ccccc2)c2c1C(c1cccnc1)N1C=C(S(=O)(=O)N3CCCCC3)C=CC1=N2 (configuration not stated),inactive
8,COc1cc(NC(=O)c2ccc(S(=O)(=O)N(C)c3ccccc3)cc2)cc(OC)c1,inactive
9,Cc1nc(C)c(-c2csc(Nc3ccc(O)c(C(=O)O)c3)n2)s1,15.1 µM (active)
10,Cn1nc(C(=O)Nc2nc3ccccc3[nH]2)c2ccccc2c1=O,10.7 µM (active)
11,O=C(Cn1ccc(=O)[nH]c1=O)Nc1nccs1,inactive
12,Cc1nc([N+](=O)[O-])cn1CC(O)c1ccc2c(c1)OCO2 (configuration not stated),inactive
13,CCOc1ccc(NC(=O)COc2ccc3c(c2)CCC3)cc1OC,inactive
14,CSc1nc(NCCOCCO)c2sc3nc(-c4ccco4)c4c(c3c2n1)CCC4,5.36 µM (active)
15,Cc1nnc(NC(=O)CSc2ccc3nnc(-c4ccccn4)n3n2)s1,inactive
16,COc1cc(OC)c(OC)cc1/C=C1\CC(C)C/C(=C\c2cc(OC)c(OC)cc2OC)C1=O (configuration not stated),inactive
17,Cc1cc(=O)n2[nH]c(Nc3cccc(Cl)c3)nc2n1,inactive
18,CSCCC(=O)Nc1nc(-c2ccccn2)cs1,12 µM (active)
19,COc1ccc(Cl)cc1NC(=O)CCCn1c(=O)c2cccn2c2cccnc21,inactive
20,COc1cc2c(cc1OC)-c1cc(Nc3ccc(F)cc3)nc(=O)n1CC2,2.39 µM (active)
21,COc1cc2c(cc1OC)-c1cc(Nc3ccc(C)cc3)nc(=O)n1CC2,4.26 µM (active)
22,COc1ccc(NC(=O)COc2cccc3c2CCN(C)C3=O)c(OC)c1,8.49 µM (active)
23,Cc1oc2cc([N+](=O)[O-])c(O)c([N+](=O)[O-])c2c1C(=O)c1ccc(Cl)cc1,16.9 µM (active)
24,Cc1c(CCC(=O)O)c(=O)oc2c(C)c(OCc3cc4c(cc3Cl)OCO4)ccc12,13.5 µM (active)
25,CN(C)c1ccc(/C=C/c2ccnc3ccc(-c4ccccc4)cc23)cc1,12 µM (active)

row,SMILES,Potency
1,O=c1cc(CSc2ccc(Cl)cc2)nc(-c2ccccn2)[nH]1,2.13 µM (active)
2,Cc1ccc(-n2[nH]c(C)c(C=Nc3ccc(S(=O)(=O)Nc4nccs4)cc3)c2=O)cc1C,7.57 µM (active)
3,CS(=O)(=O)n1nc(OC(=O)c2cccs2)cc1N,inactive
4,C/C(N)=C(/C#N)C(=O)CSc1nnc(Nc2cccc(C)c2)s1,inactive
5,Cc1ccc(-c2nnc(Nc3ccc4c(c3)OCO4)c3ccccc23)cc1S(N)(=O)=O,inactive
6,O=C1C(Nc2cccc(O)c2)=C(N2CCCCC2)C(=O)c2ccccc21,19 µM (active)
7,Cc1cc(C)c(NC(=O)CSc2ccc(-c3ccccn3)nn2)c(C)c1,3.38 µM (active)
8,O=C(O)c1ccc(N/N=C/c2cc3cc4c(cc3nc2Cl)OCCO4)cc1,inactive
9,COc1cc(C(=S)N2CCOCC2)ccc1OC(=O)c1ccc([N+](=O)[O-])cc1[N+](=O)[O-],10.7 µM (active)
10,C#Cc1cccc(NC(=O)CSc2nnc(-c3ccc(C(F)(F)F)cn3)o2)c1,15.1 µM (active)
11,c1ccc(-c2ccc(C3=Nn4c(nnc4-c4cc(-c5ccccc5)n[nH]4)SC3)cc2)cc1,inactive
12,Cc1[nH]c2ccc(C(=O)OC(C)C(=O)N(C)c3ccccc3)cc2c1C (configuration not stated),inactive
13,O=C(Cc1ccccc1F)Nc1cccc(S(=O)(=O)N2CCCCC2)c1,inactive
14,CCc1ccc2[nH]c3nc(SCC(=O)NCC4CCCO4)nnc3c2c1 (configuration not stated),4.78 µM (active)
15,Cc1sc(NC(=O)C2=COCCO2)c(C(N)=O)c1C,inactive
16,COc1cc(OC)c(OC)cc1/C=C1\C=Cc2ccccc21,12 µM (active)
17,O=c1[nH]c(=O)n(C2C[C@H](O)[C@@H](CO)O2)cc1C(F)(F)F (some centres not stated),inactive
18,O=C(O)c1cc(-c2ccc(/C=C3\NC(=O)N(c4ccc(Cl)cc4)C3=O)o2)ccc1Cl,8.49 µM (active)
19,O=C(O)/C=C/C(=O)Nc1ccc2c(c1)C(=O)c1ccccc1C2=O,7.57 µM (active)
20,CC1CCCN(S(=O)(=O)c2ccc(C(=O)Nc3nnc(-c4ccco4)o3)cc2)C1 (configuration not stated),inactive
21,O=C(O)c1ccc(CSc2nc3ccccc3c(=O)n2-c2ccccc2)cc1,inactive
22,CC(=O)Oc1cccc2c1C(=O)c1c(OC(C)=O)cc(C(=O)O)cc1C2=O,12 µM (active)
23,Cc1onc(-c2ccccc2Cl)c1C(=O)N(Cc1ccc(N(C)C)cc1)C(C)C,inactive
24,O=C(Nc1ccon1)c1ccc(N2CCCCC2)c([N+](=O)[O-])c1,inactive
25,Cc1csc(NC(=O)CSc2ccc(-c3ccccn3)nn2)n1,4.26 µM (active)

row,SMILES,Potency
1,COc1ccc(CCn2c(=N)c(C(=O)NCc3ccco3)cc3c(=O)n4ccccc4nc32)cc1OC,9.53 µM (active)
2,Brc1ccc(Cn2c(-c3ccc(Br)o3)nc3ccccc32)o1,inactive
3,Cc1cc(NC(=O)c2cccs2)cc(-c2nc3ncccc3o2)c1O,inactive
4,Cn1nc([N+](=O)[O-])nc1Sc1cccc2cccnc12,2.69 µM (active)
5,O=S(=O)(Nc1nnc(-c2ccccc2)s1)c1ccc(Cl)cc1,16.9 µM (active)
6,CC1CCN(CC2C(=O)O[C@@H]3C[C@@]4(C)CCC[C@H](C)C4=C[C@H]23)CC(C)(C)C1 (some centres not stated),inactive
7,Cc1c(CC(=O)NCCCC(=O)O)c(=O)oc2cc3occ(-c4ccccc4)c3cc12,13.5 µM (active)
8,O=C(NCc1ccco1)C1CC2CCC1C2 (configuration not stated),inactive
9,CCN(Cc1cccc(S(=O)(=O)O)c1)c1ccc(C(=C2C=CC(=[N+](CC)Cc3cccc(S(=O)(=O)O)c3)C=C2)c2ccc(O)cc2S(=O)(=O)O)cc1,12 µM (active)
10,CCOc1ccc(C2C3=C(Nc4nc(N)[nH]c(=O)c42)c2ccccc2C3=O)cc1 (configuration not stated),2.39 µM (active)
11,CCOC(=O)c1[nH]c2ccc(C(=O)OC)cc2c1C(=O)OCC,10.7 µM (active)
12,O=C(CSc1nnc2c(Cl)cc(Cl)cn12)NC1CCS(=O)(=O)C1 (configuration not stated),inactive
13,CCOC(=O)c1cc2c(N)c(C(=O)c3ccc(Br)cc3)sc2[nH]c1=O,1.9 µM (active)
14,O=C(O)c1cccc(N2C(=O)c3cccc(Oc4ccc(Cl)cc4)c3C2=O)c1,inactive
15,O=C(O)CSCc1nc2cccnc2n1C1CCCCC1,inactive
16,O=[N+]([O-])c1ccccc1/C=C\C=N\N1CCN(c2ccccc2)CC1,inactive
17,O=C(OCC(=O)c1ccc(Cl)cc1Cl)c1ccccn1,12 µM (active)
18,Cc1ccc(C(=O)ON=C2CCN(c3ccc([N+](=O)[O-])cc3)CC2)cc1,inactive
19,O=C1CCCC2=C1C(c1ccco1)Nc1ccc3ccccc3c12 (configuration not stated),inactive
20,CCS(=O)(=O)N1CCC(C(=O)Oc2ccc(Cl)cc2)CC1,inactive
21,COc1ccccc1-n1c(SCC(=O)Nc2cc(C)on2)nc2c(c1=O)SCC2,inactive
22,Cc1nc(NC(=O)CSc2nnc(-c3ccccc3)c(-c3ccccc3)n2)c(Cl)cc1Cl,inactive
23,O=C(C1=C[C@H](c2ccccc2)C[C@H](OCc2ccc(CO)cc2)O1)N1CCN(Cc2ccccc2)CC1,inactive
24,CCOC(=O)C(C)Sc1nc(-c2ccccn2)ncc1OC (configuration not stated),2.39 µM (active)
25,O=C(Nc1nncs1)c1cc(-c2ccco2)nc2ccccc12,13.5 µM (active)

row,SMILES,Potency
1,Cc1cc(C)c2c(/C=C/c3ccc(N(C)C)cc3)ccnc2c1,13.5 µM (active)
2,O=C(c1cccc(S(=O)(=O)Nc2ccccc2Cl)c1)N1CCN(c2ccccc2O)CC1,15.1 µM (active)
3,CC(C)OCCCNC(=O)c1ccccc1NC(=O)C1=CSCCO1,inactive
4,COc1cccc(N2CCN(c3ccc4nnc(CCC(=O)Nc5cccc(C(C)=O)c5)n4n3)CC2)c1,inactive
5,O=C1C(NS(=O)(=O)c2cccs2)=C(N2CCN(Cc3ccccc3)CC2)C(=O)c2ccccc21,10.7 µM (active)
6,CCCNC(=O)C1(C)CCN(Cc2cccc(OC(=O)c3ccccc3)c2)C1 (configuration not stated),inactive
7,CCOc1ccc2nc(N3CCCC(C(=O)N4CCN(CC)CC4)C3)sc2c1 (configuration not stated),inactive
8,Cc1c(CC(=O)N[C@@H](C)C(=O)O)c(=O)oc2cc3occ(-c4ccccc4)c3cc12,6.75 µM (active)
9,O=C1c2cccc3cccc(c23)C(=O)N1CCCN1CCN(c2ccc(F)cc2)CC1,inactive
10,CCc1ccc(N=C2NC(=O)/C(=C/c3cc(OC)c(O)c(OC)c3)S2)cc1,19 µM (active)
11,COc1ccc(C(CCNCc2ccc(N(C)C)cc2)C(C)C)cc1 (configuration not stated),12 µM (active)
12,CCOC(=O)C1=C(N)Oc2c(oc(CO)cc2=O)C1c1ccc(Cl)cc1 (configuration not stated),inactive
13,CCN1CCN(c2nn3c(=O)c4ccccc4nc3c3ccccc23)CC1,9.53 µM (active)
14,COc1cccc(C(=O)C2CCCN(CC3=Cc4cc(OC)ccc4OC3)C2)c1 (configuration not stated),13.5 µM (active)
15,O=S(=O)(Nc1cccc(-c2cn3cccnc3n2)c1)c1ccc(F)cc1,15.1 µM (active)
16,O=C(Nc1nc(-c2ccccn2)cs1)c1cccc(S(=O)(=O)N2CCOCC2)c1,1.69 µM (active)
17,CN(C)C(C)(C)C#CC(O)(c1ccccc1)c1ccccc1,inactive
18,COc1ccc(NC(=O)CSc2ccc(-c3ccccn3)nn2)cc1OC,3.79 µM (active)
19,CCCC(=O)Nc1ccc(NC(=S)NC(=O)c2cccs2)cc1,inactive
20,CCCCC(Sc1ccc2nnc(-c3ccccn3)n2n1)C(=O)O (configuration not stated),13.5 µM (active)
21,O=C(NC1CC1)c1ccc2nc(-c3ccco3)c(-c3ccco3)nc2c1,8.49 µM (active)
22,NNC(=O)c1nc[nH]c1C(=O)Nc1ccccn1,8.49 µM (active)

# From PubChem BioAssay AID720541 (National Center for Advancing Translational Sciences (NCATS), 2013)
